Results: PubChem BioAssay (NCATS)
Values joined by “and” are separate entries in the source; they are usually repeats but may differ in a detail not shown here. Equal entries are not always repeated. Records with an inconclusive call do not appear. Active and inactive are the calls of the source. Calls follow the shape of the dose curve; as a rule, active = well fitted inhibition curve with a large enough effect; inconclusive = small, poorly fitted or top-dose-only effect; inactive = flat fitted curve, though single readings scatter. Where a SMILES comes first, the peptide text is derived from it. [ ]: non-standard residue; d: D form. pGlu = O=C1CC[C@@H](C(=O)O)N1

What was measured:
[1] = system: HEK293; assay: Cytotoxic Profiling of Annotated Libraries Using Quantitative High-Throughput Screening (AID 1296008); conditions: Five cell lines viability, CellTiter-Glo ATP luminescence, 48-72 h; max response: stronger effect = lower value
How it was run: (§1)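 Cytotoxicity was measured as CellTiter-Glo ATP luminescence, read after 10 min at room temperature. Compound treatment of the cells lasted 48 or 72 hr at 37 degrees Celsius in a qHTS format.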

[2] = system: NIH3T3; assay: as above; conditions: Five cell lines viability, CellTiter-Glo ATP luminescence, 48-72 h; max response: stronger effect = lower value
How it was run: as §1

[3] = system: MKL-2; assay: qHTS assay to identify novel small-molecules to repurpose for Merkel cell carcinoma treatment (AID 1296009); conditions: MCC and control cell lines, CellTiter-Glo viability, 72 h; series mostly up to 46 µM
How it was run: (§2)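 72 hr, 37 degree celsius; NPC 8-pt / MIPE 11-pt dose response; compound pinned in DMSO; CellTiter-Glo, 10 min RT, luminescence; normalized to no-cell and DMSO controls.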

[4] = system: HaCat; assay: Cytotoxic Profiling of Annotated Libraries Using Quantitative High-Throughput Screening (AID 1296008); conditions: Five cell lines viability, CellTiter-Glo ATP luminescence, 48-72 h; max response: stronger effect = lower value
How it was run: as §1

[5] = system: KB-3-1; assay: as above; conditions: Five cell lines viability, CellTiter-Glo ATP luminescence, 48-72 h; max response: stronger effect = lower value
How it was run: as §1

[6] = system: MCC-13; assay: qHTS assay to identify novel small-molecules to repurpose for Merkel cell carcinoma treatment (AID 1296009); conditions: MCC and control cell lines, CellTiter-Glo viability, 72 h; series mostly up to 46 µM
How it was run: as §2

[7] = system: MCC-26; assay: as above; conditions: MCC and control cell lines, CellTiter-Glo viability, 72 h; series mostly up to 46 µM
How it was run: as §2

[8] = system: MKL-1; assay: as above; conditions: MCC and control cell lines, CellTiter-Glo viability, 72 h; series mostly up to 46 µM
How it was run: as §2

[9] = system: HEK293T; assay: as above; conditions: MCC and control cell lines, CellTiter-Glo viability, 72 h; at 44.8 µM (top of the series) unless noted
How it was run: as §2

[10] = system: HACAT; assay: as above; conditions: MCC and control cell lines, CellTiter-Glo viability, 72 h; at 44.8 µM (top of the series) unless noted
How it was run: as §2
% is scaled to controls: 0 for no effect and ±100 for the full control effect; potency is read from the fitted curve at half-maximal effect.
Also: nearly all actives have a fitted effect of over 60% in size.

Cc1nc(N)nc(N)c1-c1ccc(Cl)c(Cl)c1
active: Potency [1] 1.06 µM | Potency [2] 0.841 µM
inactive: Potency [3]

CCCCC/C=C\C/C=C\CCCCCCCC(=O)NC(C)c1ccccc1 (centres undefined)
inactive: max response [4] -11.3% | max response [5] -8.18% | max response [2] -26.3% | Potency [6] | Potency [7] | Potency [8]

Cc1nn(-c2ccccc2)c(C)c1/C=N/N1CCN(Cc2ccccc2)CC1
inactive: max response [4] -14.9% | max response [5] 8.96% | max response [2] 3.85%

Cc1cc(C(C)(C)C)c(O)c(C(C)(C)C)c1
inactive: max response [1] -3.94% | Potency [6] | Potency [7] | Potency [8] | Potency [3]

O=[N+]([O-])c1ccc(O)c2ncccc12
active: Potency [1] 8.41 µM | Potency [2] 15 µM | Potency [6] 11.9 µM | Potency [7] 13.3 µM | Potency [8] 3.76 µM | Potency [3] 2.66 µM

Cc1ccc(C(=O)C(=O)O)cc1C
inactive: outcome [1] | max response [2] 2.73% | outcome [9] | Potency [6] | Potency [7] | Potency [8] | Potency [3]

CCNC(=O)[C@@H]1CCCN1C(=O)[C@H](CCCN=C(N)N)NC(=O)[C@H](CC(C)C)NC(=O)CNC(=O)[C@H](Cc1ccc(O)cc1)NC(=O)[C@H](CO)NC(=O)[C@H](Cc1c[nH]c2ccccc12)NC(=O)[C@H](Cc1cnc[nH]1)NC(=O)[C@@H]1CCC(=O)N1 ([pGlu]HWSYGLRP-NHEt)
inactive: max response [1] -8.7% | max response [2] -1.57% | Potency [6] | Potency [7] | Potency [8]

Clc1ccc2c(c1)N=C(N1CCNCC1)c1ccccc1N2
inactive: max response [4] 2.45%

CN1CC[C@H](c2c(O)cc(O)c3c(=O)cc(-c4ccccc4Cl)oc23)[C@H](O)C1
active: Potency [4] 0.75 µM | Potency [5] 1.03 µM

CC(C)(C)NCC(O)COc1ccccc1OCC1CCCO1 (centres undefined)
inactive: max response [1] -1.05% | outcome [2] | Potency [6] | Potency [7] | Potency [8] | Potency [3]

CNC(=O)c1cnn(-c2nc(N)c3ncn([C@@H]4O[C@H](CO)[C@@H](O)[C@H]4O)c3n2)c1
inactive: outcome [1] | max response [2] -3.79% | outcome [9] | Potency [6] | Potency [7] | Potency [8] | Potency [3]

CCCCCN(CCCOC)C(=O)C(CCC(=O)O)NC(=O)c1ccc(Cl)c(Cl)c1 (centres undefined)
inactive: max response [1] -5.64% | max response [2] -3.2% | Potency [6] | Potency [7] | Potency [8] | Potency [3]

Nc1c2ccccc2nc2ccccc12
active: Potency [1] 5.96 µM | Potency [2] 21.1 µM | Potency [6] 18.8 µM | Potency [8] 3.35 µM

CCN(CC)CCN
inactive: max response [1] 2.25% | max response [2] -0.486% | Potency [6] | Potency [7] | Potency [8] | Potency [3]

COCCc1ccc(OCC2CO2)cc1 (centres undefined)
inactive: max response [1] 1.88% | max response [2] -4.27% | Potency [6] | Potency [7] | Potency [8] | Potency [3]

OCc1c[nH]c2ccccc12
active: Potency [1] 21.7 µM | Potency [3] 24.3 µM
inactive: Potency [6] | Potency [7]

C[C@@H]1C[C@H]2[C@@H]3CCC4=CC(=O)C=C[C@]4(C)[C@@]3(F)[C@@H](O)C[C@]2(C)[C@@]1(O)C(=O)COC(=O)c1ccncc1
inactive: max response [1] -6.52% | max response [2] -6.36% | Potency [6] | Potency [8] | Potency [3]

CC1CC(=O)NN=C1c1ccc(NCC(C)(C)NCC(O)COc2cc(Cl)ccc2C#N)cc1 (centres undefined)
inactive: max response [4] -12.2% | max response [5] -1.42% | max response [2] -20.4% | Potency [6] | Potency [7] | Potency [8] | Potency [3]

O=C(NO)c1ccccc1
inactive: max response [4] 4.14% | max response [5] -12.1% | max response [2] -4.92% | Potency [6] | Potency [7] | Potency [8]

CCCCCCCCCCCCCCCCCCN(C)C
inactive: max response [1] -2.54% | max response [2] 0.657% | Potency [6] | Potency [7] | Potency [8] | Potency [3]

CC(=O)OC/C=C(C)/C=C/C=C(C)/C=C/C1=C(C)CCCC1(C)C
active: Potency [3] 3.76 µM
inactive: outcome [4] | max response [5] -3.66% | max response [2] 1.83% | outcome [10] | Potency [6] | Potency [7]

Nc1ccc2c(c1)CN1C(=O)c3ccccc3C1=N2
inactive: Potency [7] | Potency [3]
active: Potency [1] 5.8 µM | Potency [2] 7.31 µM

CCOC(=O)C1=C(C)NC(C)=C(C(=O)OCC)C1c1ccccc1/C=C/C(=O)OC(C)(C)C
inactive: Potency [7]
active: Potency [1] 7.5 µM | Potency [8] 26.6 µM | Potency [3] 21.1 µM

O=C(OCC(O)CO)c1ccccc1Nc1ccnc2c(C(F)(F)F)cccc12 (centres undefined)
inactive: max response [4] -6.27% | max response [2] -7.27% | Potency [6] | Potency [7]

Cc1ccc(Cl)c(OCC(O)CNC(C)(C)C)c1 (centres undefined)
inactive: max response [4] 2.84% | max response [2] 1.79% | Potency [6] | Potency [7] | Potency [8] | Potency [3]

O=C1OC2(c3ccccc31)c1cc(I)c(O)c(I)c1Oc1c2cc(I)c(O)c1I
inactive: outcome [4] | max response [2] -20.5% | outcome [10] | Potency [6] | Potency [7] | Potency [8]

CCCc1ccc(OCC(=O)N2CCN(C(=O)COc3ccc(CCC)cc3OC)CC2)c(OC)c1
inactive: max response [4] 5% | max response [2] 0.399% | Potency [6] | Potency [7] | Potency [8] | Potency [3]

N#C/C(=C1/SC[C@@H](c2ccc(Cl)cc2Cl)S1)n1ccnc1
inactive: max response [4] -0.746% | max response [5] -3.46% and -14.6% and -17.3% | max response [2] -5.57% | Potency [7]

CCC(CN)=C(c1ccccc1)c1ccccc1
inactive: max response [4] 1.4% | outcome [2] | Potency [6] | Potency [7] | Potency [8] | Potency [3]

COc1cc2nc(Cl)nc(N)c2cc1OC
inactive: max response [4] 0.108% | max response [2] -0.129% | Potency [6] | Potency [7] | Potency [8] | Potency [3]

CCC(=O)Oc1ccc2c(c1)CC[C@@H]1[C@@H]2CC[C@@]2(C)[C@H]1C[C@@H](OC(=O)CC)[C@@H]2OC(=O)CC
inactive: max response [4] -1.68% | outcome [2] | Potency [6] | Potency [7] | Potency [8] | Potency [3]

COC(=O)C1=C(C)NC(C)=C(C(=O)OCCc2ccc(N3CCN(C(c4ccccc4)c4ccccc4)CC3)cc2)C1c1cccc([N+](=O)[O-])c1 (centres undefined)
inactive: outcome [4] | max response [2] -0.486% | outcome [10] | Potency [6] | Potency [7] | Potency [8] | Potency [3]

Cc1ccc(CCn2c3c(c4cc(Cl)ccc42)CN(C)CC3)cn1
inactive: outcome [4] | max response [2] 0.803% | outcome [10] | Potency [6] | Potency [7] | Potency [8]

O=C(OCCN1CCOCC1)c1cccnc1Nc1cccc(C(F)(F)F)c1
inactive: outcome [4] | max response [2] -0.363% | outcome [10] | Potency [6] | Potency [7] | Potency [8] | Potency [3]

Cc1nc(C2CCCCC2)c(-c2ccc(S(N)(=O)=O)c(F)c2)o1
inactive: outcome [4] | max response [2] -12.8% | outcome [10] | Potency [6] | Potency [8] | Potency [3]

O=C(CCC1CCN(Cc2ccccc2)CC1)c1ccc2c(c1)NCCCC2
inactive: max response [4] 2.9% | max response [5] -12.9% | Potency [6] | Potency [7] | Potency [8]

C/C=C(/C(=C/C)c1ccc(OC(C)=O)cc1)c1ccc(OC(C)=O)cc1
inactive: outcome [4] | max response [2] -0.599% | outcome [10] | Potency [6] | Potency [7] | Potency [8] | Potency [3]

CCCC(=O)O[C@]1(C(=O)CCl)[C@@H](C)C[C@H]2[C@@H]3CCC4=CC(=O)C=C[C@]4(C)[C@@]3(F)C(=O)C[C@@]21C
inactive: max response [4] -2.69% | max response [2] -3.48% | Potency [6] | Potency [7]

CCN1CCN(c2cc(-c3ccc(F)cc3)c3c(n2)CCCCCC3)CC1
inactive: max response [4] 0.965% | max response [5] -12.5% | outcome [2] | Potency [6] | Potency [7] | Potency [8] | Potency [3]

CN(C)[C@@H]1C(=O)C(C(N)=O)=C(O)[C@@]2(O)C(=O)C3=C(O)c4c(O)cccc4C[C@H]3C[C@@H]12
inactive: max response [4] -5.74% | max response [2] 1.19% | Potency [6] | Potency [7]

CC1CCCCN1CCCOC(=O)c1ccc(OC2CCCCC2)cc1 (centres undefined)
inactive: outcome [4] | max response [2] -13.4% | outcome [10] | Potency [6] | Potency [7]

CC(C)Cc1ccc(C(C)C(=O)OCc2ccccn2)cc1 (centres undefined)
inactive: outcome [4] | max response [2] -1.73% | outcome [10] | Potency [6] | Potency [7] | Potency [8]

O=C1Nc2ccccc2C1(c1ccc(O)cc1)c1ccc(O)cc1
inactive: max response [4] -55.1% | max response [2] -21.7% | Potency [6] | Potency [7] | Potency [8] | Potency [3]

O=C1NC(=O)/C(=C/c2ccc3c(c2)OC(F)(F)O3)S1
inactive: max response [4] -3.64% | max response [2] -4.12%

CN1CCC(Nc2ncc3ncnc(Nc4ccc(F)c(Cl)c4)c3n2)CC1
inactive: max response [5] -0.0832% | Potency [6] | Potency [7]
active: Potency [4] 0.237 µM | Potency [3] 15 µM

CO/N=C(/C(=O)N[C@@H]1C(=O)N2C(C(=O)O)=C(Cn3nnc(C)n3)CS[C@H]12)c1csc(N)n1
inactive: max response [4] -1.44% | outcome [5] | max response [2] 2.67% | Potency [6] | Potency [7] | Potency [8] | Potency [3]

CCN1C(=O)c2ccccc2C1Nc1ccc(OCCN2CCCCC2)cc1 (centres undefined)
inactive: max response [4] -6.62% | max response [2] -13.7% | Potency [6] | Potency [7] | Potency [8] | Potency [3]

CCCCNc1ccc(C(=O)OCCN(CC)CC)cc1
inactive: max response [4] -28.3% | max response [5] -0.138% | Potency [6] | Potency [7] | Potency [8] | Potency [3]

CN1CCC(N(Cc2cccs2)c2ccccc2)CC1
inactive: max response [4] -4.44% | max response [5] -11.3% | max response [2] -5.48% | Potency [6] | Potency [7] | Potency [8] | Potency [3]

NCC(=O)O
inactive: max response [4] -52.5% | max response [2] -6.02% | Potency [6] | Potency [7] | Potency [8] | Potency [3]
